Results taken from PubChem BioAssay (EPA / NIEHS).
Values joined by “and” are separate entries in the source; they are usually repeats but may differ in a detail not shown here. Identical values can stand only once. The source holds several records for some structures; these can differ, active in one and inactive in another. Active and inactive are the calls of the source. Rule for the calls: active = hit-call score of the fitted dose curve at least 0.9, where 1 is the maximum; inactive = score below 0.9.

Each compound was assayed on Thyroid Hormone Responsive (THRSP), THRSP (gene 7069) (assay: LTEA_HepaRG_THRSP: Life Technologies and Expression Analysis (LTEA) Assay for Thyroid Hormone Responsive (THRSP) using HepaRG (AID 2283536)). Conditions: mRNA level, 48 h; actives raise or lower the signal.
In short: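 Cell model: human HepaRG, approx. 100,000 cells/well, 0.5% DMSO vehicle. Exposure lasts 48 h; phenobarbital 1 mM serves as induction positive control. Gene expression is measured by qRT-PCR against three endogenous control genes.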
In the case of `Oc1ccc(Cl)cc1Cc1ccccc1`, the AC50 is reported as 78.1 µM (active) and 50.5 µM (active) and 87.7 µM (active). For `O=S(=O)(O)C(F)(F)C(F)(F)C(F)(F)C(F)(F)C(F)(F)C(F)(F)C(F)(F)C(F)(F)F`, the AC50 was 34.2 µM (active) and 45.8 µM (active) and 60 µM (active) and the outcome was “inactive”. With `CC(C)(C)C(O)C(Oc1ccc(Cl)cc1)n1cncn1` (stereo not given) the AC50 was 35.3 µM (active) and 36 µM (active) and 27.9 µM (active). For `CNC(=O)Oc1ccccc1OC(C)C`, the outcome was “inactive”. With `COP(=S)(OC)Oc1ccc([N+](=O)[O-])cc1` the outcome was “inactive”. With `CNC(=O)Oc1cccc(N=CN(C)C)c1` the outcome was “inactive”. With `O=C(Nc1ccccc1)Nc1cnns1` the AC50 was 73.5 µM (active). In the case of `O=C(O)COc1ccc(Cl)cc1Cl`, the outcome is reported as “inactive”. With `CCOCN(C(=O)CCl)c1c(C)cccc1CC` the AC50 was 9.92 µM (active). For `CC1(c2ccc(Oc3ccccc3)cc2)OC(=O)N(Nc2ccccc2)C1=O` (stereo not given), the AC50 was 24.1 µM (active). With `N#Cc1c(Cl)c(Cl)c(Cl)c(C#N)c1Cl` the AC50 was 13.2 µM (active). With `Oc1cc(Cl)ccc1Oc1ccc(Cl)cc1Cl` the AC50 was 94.7 µM (active) and the outcome was “inactive”. `CC1(C)C(C=C(Cl)Cl)C1C(=O)OC(C#N)c1ccc(F)c(Oc2ccccc2)c1` (stereo not given) was tested, and the outcome was “inactive”. For `CN1CSC(=S)N(C)C1`, the outcome was “inactive”. In the case of `CCN(CC)C(=O)SCc1ccc(Cl)cc1`, the outcome is reported as “inactive”. In the case of `O=C(O)C(F)(F)C(F)(F)C(F)(F)C(F)(F)C(F)(F)C(F)(F)C(F)(F)F`, the AC50 is reported as 26.1 µM (active) and the outcome is reported as “inactive”. For `CCc1ccc(C(=O)NN(C(=O)c2cc(C)cc(C)c2)C(C)(C)C)cc1`, the AC50 was 21.5 µM (active).
